Shown are actives, neighbours in structure and some others; about 2.9% of the full set was active somewhere.
GLP-1R inv ag: GLP-1 receptor (human) inverse agonism | P43220 | HEK293 GLP-1R CRE-luciferase, luminescence, 24 h; GLP-1R form is constitutively active | Potency, µM (series often up to 38.3 µM), usual class: inhibitors | 410,000 tested, 1.6% active; also: nearly all actives have a fitted effect of over 55% in size
Target sequence (P43220 whole entry, looked up): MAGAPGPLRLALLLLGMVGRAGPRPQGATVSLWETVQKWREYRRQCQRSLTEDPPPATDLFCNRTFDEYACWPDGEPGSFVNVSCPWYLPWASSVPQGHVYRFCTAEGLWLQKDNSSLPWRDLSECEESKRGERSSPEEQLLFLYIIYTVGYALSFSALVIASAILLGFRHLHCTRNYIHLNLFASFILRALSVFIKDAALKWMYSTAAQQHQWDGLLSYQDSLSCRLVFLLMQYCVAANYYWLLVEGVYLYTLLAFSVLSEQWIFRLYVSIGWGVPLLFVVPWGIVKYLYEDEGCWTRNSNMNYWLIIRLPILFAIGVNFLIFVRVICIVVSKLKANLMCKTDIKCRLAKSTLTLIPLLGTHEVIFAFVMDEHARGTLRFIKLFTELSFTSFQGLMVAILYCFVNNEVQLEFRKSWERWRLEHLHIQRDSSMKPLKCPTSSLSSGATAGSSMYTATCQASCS
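Using stably transfected HEK293 (constitutively active GLP-1R, cAMP-luciferase reporter), compounds were incubated 24 hr and luciferase measured by luminescence.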
LDHA inh: blocks human lactate dehydrogenase A. P00338. purified LDHA, NADH/diaphorase-resazurin fluorescence; hits give low values. activity change, % (values are at about 110 or 230 µM). 480,000 tested, 0.15% active; in the data active = activity change below about -30%; inconclusive = mostly about -25% to -30%
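LDH5 2 nM; NADH 0.06 mM, pyruvate 0.2 mM; 200 mM Tris pH 7.4, EDTA, Tween-20; 5 min RT. Detection: diaphorase 0.133 mg/mL + resazurin 37 µM, fluorescence ex540/em590 at 0 and 20 min; normalized to enzyme-free and DMSO wells.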
GLP-1R agonist: activates the human GLP-1 receptor; P43220; HEK293 GLP-1R CRE-luciferase, luminescence, 4-6 h; cells express a hypersensitive GLP-1R form; Potency, µM (titrated, usually from 45.6 µM), hits mostly activators; 380,000 tested, 0.007% active; AID 624172
ClpP mod: qHTS Assay for Activators of ClpP; ATP-dependent Clp protease proteolytic subunit (Bacillus subtilis (strain 168)), P80244; purified B. subtilis ClpP, FRET peptide cleavage, 20 min; 340,000 tested, 1.9% active; AID 651965, 2013; Potency, µM (top dose mostly 57.5 µM); active = well fitted falling curve with a large enough effect; inconclusive = small, poorly fitted or top-dose-only effect; inactive = no such curve, though single readings can be large or run the other way; also: the source files actives as falling curves though it sought activators and does not explain the sign; nearly all actives have a fitted effect of over 65% in size
Target sequence (P80244 whole entry, looked up): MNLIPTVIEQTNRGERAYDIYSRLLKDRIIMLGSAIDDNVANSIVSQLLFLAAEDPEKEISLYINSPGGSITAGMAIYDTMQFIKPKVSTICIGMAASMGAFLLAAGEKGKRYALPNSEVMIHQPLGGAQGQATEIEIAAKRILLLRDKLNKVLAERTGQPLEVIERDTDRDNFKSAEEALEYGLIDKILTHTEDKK
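ClpP 10 microg/mL final, pH 8 Tris/KCl buffer with BSA, glycerol, Tween-20; compound pinned in; FRET-FV substrate; RT 20 min; Ex320/Em430; ΔFRET vs ADEP 5.8 microM, DMSO, no enzyme.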
p53 reactivation: mutant p53 re-activation in reporter cells; H1299 p53-A138V BP100-luciferase reporter, luminescence, 24 h; Potency, µM (series often up to 92.2 µM), usual class: activators; 320,000 tested, 0.063% active; AID 504706; also: nearly all actives have a fitted effect of over 45% in size
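H1299 (p53-null), stable ts p53-A138V + BP100-Luc; 1000 cells/well, Opti-MEM/10% FBS; cpd 4 pt, 1:5; 24 h, 37 deg C, 5% CO2; detection reagent 10 min RT; luminescence.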
GLP1R cytotox: cytotoxic in the GLP-1 receptor inverse agonist counter-screen. HEK293 cAMP-luciferase reporter cells, luminescence, 24 h. Potency, µM (top dose mostly 38.3 µM), hits mostly inhibitors. 410,000 tested, 0.13% active. AID 624418;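 also: loss of luciferase light is scored as toxicity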
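Seeding density was 200 cells/uL; after overnight-length (12 h) culture, 23 nL compounds went on for 24 h at 37 °C. Readout used a luciferase detection reagent, luminescence taken after 12 min at room temperature.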
Of the large screens only hits and unclear results are named; the others gave an inactive call; ! = not active in a repeat. Unless noted, calls follow the shape of the dose curve; as a rule, active = well fitted curve in the direction sought with a large enough effect; inconclusive = small, poorly fitted or top-dose-only effect, or another doubt; inactive = no such curve, though single readings can be large; an effect the other way counts as inactive or inconclusive.

O=C(NC(NC(=S)Nc1ccccc1)C(Cl)(Cl)Cl)c1cccc(Cl)c1 (centres undefined)	GLP-1R inv ag 7.9µM, GLP1R cytotox inconclusive
COc1cc2sc3ccc(C#CC4(O)CCCCC4)cc3c(=O)c2cc1OC	GLP-1R inv ag inconclusive (no result: p53 reactivation)
CC(C)CCC(O)(c1ccccc1)C(CN1CCOCC1)c1ccccc1 (centres undefined)	GLP-1R inv ag inconclusive
CC(C)(C)c1ccccc1OCCCCCn1ccnc1	GLP-1R inv ag inconclusive, GLP1R cytotox inconclusive (no result: ClpP mod)
COc1ccc(CC(=O)Nc2ccc(-c3cn4ccccc4n3)cc2)cc1OC	ClpP mod inconclusive
COc1ccc(NS(=O)(=O)c2cccc(NC(=O)c3ccc(S(=O)(=O)N4CCCCCC4)cc3)c2)cc1	GLP-1R inv ag 7.94µM
Cc1ccc(NC(=O)Cc2ccc(NC(=O)N3CCCCc4ccccc43)cc2)cc1Cl	GLP-1R inv ag inconclusive (no result: GLP-1R agonist, p53 reactivation)
Cc1cc(C)n2nc3nc4c(cc3c2n1)CCCC4	ClpP mod 12.6µM, p53 reactivation inconclusive
FC(F)(F)c1cc(-c2ccc3c(c2)OCO3)nc(NCc2ccco2)n1	ClpP mod 25.1µM
O=C1CCNc2cc3ccccc3cc21	ClpP mod 28.2µM
COc1ccc(CCN(C)CC(O)COC(c2ccc(F)cc2)c2ccc(F)cc2)cc1OC (centres undefined)	GLP-1R inv ag 5.01µM, GLP1R cytotox inconclusive
CC(C)(C)c1ccc(C(=O)Nc2ccc(C(=O)N3CCOCC3)cc2)cc1	GLP-1R inv ag inconclusive, ClpP mod inconclusive
CC(Oc1cccc(Cl)c1)C(=O)Nc1ccccc1N1CCCCC1 (centres undefined)	GLP-1R inv ag inconclusive
N[C@@H](Cc1cc(I)c(Oc2ccc(O)c(I)c2)c(I)c1)C(=O)O	GLP-1R inv ag inconclusive, LDHA inh -34.8!
O=C1/C(=C/c2ccc([N+](=O)[O-])cc2)CCc2ccccc21	p53 reactivation 11µM (no result: GLP-1R inv ag, LDHA inh, GLP-1R agonist, ClpP mod, GLP1R cytotox)
O=C(COc1ccc(Br)cc1CO)Nc1ccc(S(=O)(=O)N2CCCCC2)cc1	GLP-1R inv ag 10µM
COc1ccc(CN(CCC#N)CCC2(c3ccccc3)CC(C)N(C)CC2C)cc1OC (centres undefined)	GLP-1R inv ag 10µM, GLP1R cytotox inconclusive (no result: ClpP mod)
Cc1cc2c(c(=O)o1)C1(C(=O)N(CC(=O)O)c3ccccc31)C(C#N)=C(N)O2 (centres undefined)	none
CCCC[C@@H]1C[C@H]1[C@@H](NC(=O)c1ccccc1)c1ccccc1C(F)(F)F	GLP-1R inv ag inconclusive
CCCn1nc(NS(=O)(=O)c2cccc3nonc23)c2cc3cc(C)ccc3nc21	none
CC1(C)Cc2nc3oc4c(N(CCO)Cc5ccccc5)ncnc4c3cc2CO1	ClpP mod 14.1µM
O=C(NC1CC1(c1ccccc1)c1ccccc1)c1ccccc1 (centres undefined)	GLP-1R inv ag inconclusive (no result: p53 reactivation)
CCCOc1nc2ccccc2nc1N1CCC(C(=O)Nc2ccccc2F)CC1	none (no result: GLP-1R inv ag, GLP-1R agonist, ClpP mod, p53 reactivation, GLP1R cytotox)
N=c1n(Cc2ccccc2)c2ccccc2n1CC(O)COc1ccc(Cl)cc1Cl (centres undefined)	GLP-1R inv ag inconclusive, GLP1R cytotox inconclusive (no result: ClpP mod)
Clc1ccc2c(c1)-c1ccccc1C1=NCCN12	GLP-1R inv ag 4µM, GLP1R cytotox inconclusive (no result: p53 reactivation)
COc1cccc(N2CCN(C(=O)Cn3nc(C)n4c(cc5c(OC)cccc54)c3=O)CC2)c1	none (no result: GLP-1R agonist, p53 reactivation)
Cn1c(-c2ccc(Br)o2)nc2ccccc21	none (no result: p53 reactivation)
COc1ccc(NC(=O)/C=C\C(=O)N(c2ccc(C(C)C)cc2)C(C(=O)NCc2ccco2)c2ccc(C)cc2)cc1 (centres undefined)	GLP-1R inv ag 10µM (no result: GLP-1R agonist, p53 reactivation)
CCC(Sc1nnc(-c2ccc(C)c(Cl)c2)n1CC)C(=O)Nc1nccs1 (centres undefined)	GLP-1R inv ag 6.3µM
Clc1ccc(-c2nnc(CSc3nnc(-c4cccs4)n3Cc3ccccc3)o2)cc1	GLP-1R inv ag 10µM
O=C(CCC(=O)N1CCN(C2CCCC2)CC1)Nc1nnc(C(F)(F)F)s1	none
CCc1ccccc1Nc1nn2c(=O)c3ccc(C(=O)NC(C)c4ccccc4)cc3nc2s1 (centres undefined)	GLP-1R inv ag 5.62µM (no result: p53 reactivation)
CCCC(C)NC(=O)COC(=O)CCS(=O)(=O)c1ccc(C)cc1 (centres undefined)	LDHA inh -30.8 (no result: GLP-1R inv ag, GLP-1R agonist, ClpP mod, p53 reactivation, GLP1R cytotox)
COc1cccc(C(=O)Nc2nnc(-c3ccc(F)cc3)o2)c1	GLP-1R inv ag inconclusive
CCOc1cc(/C=N/NS(=O)(=O)c2ccccc2)ccc1OS(=O)(=O)c1ccc(C)cc1	GLP-1R inv ag 8.9µM, ClpP mod inconclusive
O=C1c2ccccc2NC2(CCCCC2)N1c1ccc(O)cc1	ClpP mod inconclusive
Cc1cccc2nc(-c3cccc(NC(=O)Cc4ccccc4)c3)cn12	ClpP mod 28µM
CCCCCn1c(=O)[nH]c2cc(C(=O)O)ccc2c1=O	ClpP mod 22µM
CCOc1ccc(NC(=O)Nc2cccn(Cc3ccccc3)c2=O)cc1	GLP-1R inv ag inconclusive, ClpP mod 28.2µM
O=C(OCCn1cncn1)c1cc2ccccc2oc1=O	ClpP mod 28.2µM
COc1cccc(C(C)NC(=O)Nc2ccccc2Cl)c1 (centres undefined)	GLP-1R inv ag 13µM
C=CC[C@H]1CC(C)=C[C@H](CC=C)N1C(=O)c1cc(COc2ccccc2SC)on1	GLP-1R inv ag 8.9µM
O=C1c2ccccc2NC(c2ccccn2)N1c1ccccc1F (centres undefined)	ClpP mod 32µM
c1ccc(-c2cc(-c3ccc(N4CCOCC4)cc3)nc3ccccc23)cc1	none

Source: PubChem (National Center for Advancing Translational Sciences (NCATS))
